An excerpt weighted towards active compounds, which were near 2.3% of everything screened.
CHRM1 antagonist = human M1 muscarinic receptor antagonists, primary screen, CHO-K1 cells, Fluo-8 calcium fluorescence, 1536-well. CHO-K1 hM1, ACh EC80 antagonist. inhibition, % at 3 µM. 1.3% of 360,000 active;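 active means percent inhibition above its own plate's cutoff, namely the mean of that plate's compound wells plus 3 SD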;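 further: peak over basal fluorescence ratio during 140 s after agonist addition; 0% = ACh EC80 plus DMSO and 100% = DMSO alone without agonist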
Target sequence (P11229 whole entry, looked up): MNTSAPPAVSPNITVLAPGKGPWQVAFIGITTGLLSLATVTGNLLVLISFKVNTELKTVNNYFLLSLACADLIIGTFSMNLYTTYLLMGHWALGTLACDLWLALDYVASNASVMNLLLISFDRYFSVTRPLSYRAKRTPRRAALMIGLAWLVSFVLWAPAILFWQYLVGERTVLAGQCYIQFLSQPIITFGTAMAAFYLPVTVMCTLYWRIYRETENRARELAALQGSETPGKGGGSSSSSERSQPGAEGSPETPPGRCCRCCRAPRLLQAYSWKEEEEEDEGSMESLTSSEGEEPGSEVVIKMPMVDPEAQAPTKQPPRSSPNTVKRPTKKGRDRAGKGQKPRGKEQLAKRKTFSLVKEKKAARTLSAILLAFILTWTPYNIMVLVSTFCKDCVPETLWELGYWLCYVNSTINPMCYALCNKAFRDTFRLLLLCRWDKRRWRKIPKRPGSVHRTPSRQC
M1 PAM = human M1 muscarinic receptor positive allosteric modulators, primary screen, CHO-K1 cells, Fluo-8 calcium fluorescence, 1536-well | CHO-K1 hM1, ACh EC20; 0% = ACh EC20, 100% = maximal ACh | Muscarinic acetylcholine receptor M1 (Homo sapiens), P11229 | 0.088% of 360,000 active | activation, % at 3 µM | AID 588819, 2011; in the data active means activation above about 19%, passing the limit was not always enough
CHO-K1 Ca ag = counter-screen for M1 agonists: effect in parental CHO-K1 cells. Fluo-8 calcium fluorescence; scaled to maximal ATP response, vehicle zero. activation, % at 3 µM. 0.48% of 360,000 active. AID 602248, 2012; in the data active means activation above about 15%;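 further: untransfected CHO-K1 host cells lacking M1 receptor as counterscreen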
CHO-K1 Ca antag = counter-screen for M1 antagonists: effect in parental CHO-K1 cells; inhibition, % at 3 µM; ATP-induced calcium, Fluo-8 fluorescence; AID 602250; 0.6% of 360,000 active;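 active means inhibition above a per-plate cutoff, the plate's mean sample inhibition plus 3 SD, cut at about 24% in these data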;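 further: 0% = DMSO plus EC80 ATP and 100% = DMSO alone without ATP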
M1 ag = human M1 muscarinic receptor agonists, primary screen, Fluo-8 calcium fluorescence, CHO-K1 cells, HTS. Muscarinic acetylcholine receptor M1 (Homo sapiens), P11229. CHO-K1 hM1, agonist mode; 0% DMSO, 100% acetylcholine EC100. activation, % at 3 µM. 0.33% of 360,000 active;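 active means activation above the run's mean compound activation plus 3 SD, cut at about 16% in these data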;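 further: peak over basal fluorescence ratio within a 140 s kinetic read after compound addition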
CHO-K1 Ca PAM = nonselective calcium activators in parental CHO-K1 cells, primary screen, counter-screen for M1 PAM project, cell-based, Fluo-8 calcium fluorescence, full deck, 1536-well. ATP EC20; 0% at ATP EC20, 100% at ATP max. activation, % at 3 µM. 0.02% of 360,000 active. AID 602247, 2012;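 active means activation above the run cutoff, the mean activation of all test compounds plus 3 SD, cut at about 40% in these data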;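 further: peak over basal fluorescence ratio in a 140 s read after ATP addition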
* marks the source's active call; other numbers are inactive results.

SMILES | CHRM1 antagonist | M1 PAM | CHO-K1 Ca ag | CHO-K1 Ca antag | M1 ag | CHO-K1 Ca PAM
Cc1ccc(C2C(C#N)=C(N)SC(N)=C2C#N)cc1 | 10 | -1 | 8 | 4 | 8 | 2
CN(Cc1cn(C)nc1-c1ccc(Oc2ccccc2)cc1)Cc1cnc2ccccn12 | 24* | -13 | 9 | 20 | -2 | 3
COc1ccccc1CNC(=O)CCNS(=O)(=O)c1cc(Br)cnc1N | 9 | -1 | 2 | -18 | -3 | 5
CCCCCCCn1c(=O)c(C(=O)OC)c(N)c2ccccc21 | 28 | -15 | 23* | 4 | 4 | -8
COc1ccc(C(CC(=O)O)c2ccc3c(c2)OCO3)cc1 (centres undefined) | -11 | 12 | 0 | 0 | 0 | 12
Cc1cccc(OCC(=O)Nc2ccc(N3CCN(C(=O)c4ccco4)CC3)cc2)c1 | 14 | -18 | 16* | 29* | 4 | -17
Cc1ccc(NS(=O)(=O)c2cccc(C(=O)NCC(c3ccco3)N3CCCC3)c2)cc1 (centres undefined) | -9 | 10 | 2 | -1 | -3 | -14
Cc1c(C(=O)NCc2ccccc2)oc2ccc(S(=O)(=O)N3CCC4(CC3)OCCO4)cc12 | 9 | 0 | 5 | 7 | -1 | 8
C[C@@H](CN1CCC[C@H]1CN1C(N)=NC[C@@H]1Cc1ccccc1)N1C[C@@H](Cc2ccccc2)N(CCc2ccc(Cl)c(Cl)c2)C1=N | 68* | -29 | -1 | 5 | -8 | 6
O=C(NCc1ccco1)c1ccccc1NS(=O)(=O)c1ccc(Br)s1 | -2 | -1 | 8 | 24* | 1 | 0
COC(=O)c1c(C)[nH]c(C(=O)OC(C)C(=O)NC2CCCCC2C)c1C (centres undefined) | -13 | 26* | 0 | -7 | 8 | -9
COc1ccccc1CN(C)C(=O)c1cc(-c2cc(OC)c(OC)c(OC)c2)nc2ccccc12 | 19 | -3 | 5 | -2 | -6 | 1
Cc1ccc(Cl)cc1N1CCN(C(=O)Cc2ccc(-n3c(=O)[nH]c4ccsc4c3=O)cc2)CC1 | 1 | -6 | 2 | -1 | -9 | 0
COc1ccc2[nH]c(=O)c(CN(Cc3cccs3)S(=O)(=O)c3cccc4nsnc34)cc2c1 | 32* | -13 | 9 | -13 | -3 | 4
Nc1cc(=O)[nH]c(=S)n1-c1ccccc1 | -2 | 10 | 0 | 32* | 1 | -7
N/C(=N\OC(=O)Cc1ccc(-c2ccccc2)cc1)c1ccccn1 | -9 | 6 | 1 | 9 | -3 | -2
COc1ccc(CCNc2nc3ccccc3n3nnnc23)cc1OC | 5 | -4 | 2 | 27* | 1 | 0
Fc1cccc(CNc2ncnc3cc(Cl)ccc23)c1F | 23 | -15 | 15* | 23 | -4 | 4
O=C(NCCCN1CCN(Cc2ccccc2)CC1)C1CCN(c2nnc(-n3cccc3)s2)CC1 | 44* | -21 | 1 | -4 | -4 | 9
O=C1c2[nH]nc(-c3ccccc3O)c2C(c2ccc(F)cc2)N1Cc1ccco1 (centres undefined) | -3 | 7 | 1 | -8 | 1 | 26
Cc1cc(C)c(OCC(=O)Nc2ccccc2N2CCOCC2)c(C)c1 | 23 | 3 | 17* | 16 | 18* | 17
CSCCC(NC(=O)c1ccccc1Br)C(=O)NCC1CCCCC1 (centres undefined) | -5 | 2 | 0 | -1 | -4 | 15
CC(C)c1ccc(/C=C/C(=O)NC(=S)Nc2ccc(CN3CCOCC3)cc2)cc1 | 48* | -30 | 2 | 4 | -12 | -8
Cc1ccc(C(=O)NCCNC(=O)c2ccco2)cn1 | 2 | 4 | 0 | -6 | -1 | 12
Cc1ccc(C)c(S(=O)(=O)N2CCN(C(=O)c3ccnn3C)CC2)c1 | -9 | 7 | 2 | -6 | -2 | 12

Screening data as filed in PubChem.
